Hits are enriched below; roughly 1.1% of the tested compounds scored in any of these assays.
GALR2 blocker: GALR2 (human) receptor antagonism; O43603; hit rate 0.39% among 140,000; GALR2-expressing cells, antagonist mode; inhibition, % at 4 µM; in the data active means inhibition above about 27%;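 further: cells stimulated with galanin 1-16 at roughly its EC80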
S1P2 agonist: S1P2 (human) receptor agonism; hit rate 0.46% among 97,000; O95136; activation, % at 4.5 µM; S1P2-expressing cell line, agonist reporter read-out; in the data active means activation above about 16%
Target sequence (O95136 whole entry, looked up): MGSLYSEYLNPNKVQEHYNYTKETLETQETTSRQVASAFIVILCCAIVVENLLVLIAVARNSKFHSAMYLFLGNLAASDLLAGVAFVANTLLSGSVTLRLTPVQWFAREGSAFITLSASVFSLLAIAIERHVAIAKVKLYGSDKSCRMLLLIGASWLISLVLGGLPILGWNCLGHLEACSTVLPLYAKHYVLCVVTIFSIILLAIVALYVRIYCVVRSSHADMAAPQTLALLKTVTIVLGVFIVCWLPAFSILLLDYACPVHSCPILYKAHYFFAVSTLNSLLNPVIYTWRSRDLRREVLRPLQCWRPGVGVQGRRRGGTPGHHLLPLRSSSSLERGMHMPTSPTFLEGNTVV
GALR2 ag: GALR2 (human) receptor agonism. O43603. GALR2-expressing cells, agonist activation read-out. activation, % (concentration not given with the values). hit rate 0.48% among 140,000; in the data active means activation above about 5%, passing the limit was not always enough
S1P2 blocker: blocks the human S1P2 receptor; inhibition, % at 5 µM; hit rate 0.21% among 97,000; cell-based S1P2 antagonist assay, inhibition at 5 uM; O95136; in the data active means inhibition above about 45%;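 further: CRE beta-lactamase reporter cells expressing human S1P2 stimulated with S1P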
A number is an active result; – = inactive; · = not tested or not shown.

SMILES | GALR2 blocker | S1P2 agonist | GALR2 ag | S1P2 blocker
Cc1cc(-n2c(=O)c(C#N)cc3c(=O)n4cccc(C)c4nc32)no1 | – | · | 19.1 | ·
Cc1cc(C)c(C)c(OCC(=O)N2CCCCCC2)c1 | – | – | – | –
COC(=O)c1c(C)[nH]c(C(=O)/C=C/c2ccccc2)c1C | – | · | 6.2 | ·
CCN1C(=O)/C(=C/c2ccc(C)o2)N(C)C1=S | – | · | – | ·
CC1(C)CC(CC(=O)NC(=S)Nc2ccc([N+](=O)[O-])cc2)C(=O)O1 (stereo not drawn) | – | – | – | –
Nc1nnnn1/N=C/C(Br)=C/c1ccccc1 | 30.4 | – | – | 46.7
Cn1c(-c2sc(=S)n(-c3ccccc3)c2N)nc2ccccc21 | – | 32 | – | –
Cc1ccccc1-c1cc(C(=O)Nc2sc(C)c(C)c2C(N)=O)c2ccccc2n1 | – | 17.5 | – | –
CC(C)C1N=C2c3ccccc3N=C(SCc3cc(=O)n4cc(Cl)ccc4n3)N2C1=O (stereo not drawn) | – | 24.6 | – | –
Cc1[nH]n(-c2ccccc2)c(=O)c1/C=N/N1C(=O)c2ccc3c4c(ccc(c24)C1=O)CC3 | – | · | – | ·
CCCCCCCCCn1c2c(c(=N)c3c1CCC3)CCC2 | – | – | – | 79
CCOC(=O)Nc1ccc2c(c1)N(C(=O)CCN1CCN3CCCC3C1)c1ccccc1CC2 (stereo not drawn) | – | – | – | –
CCCN(CC1CC1)c1nc(N)c(C#N)c(CC#N)c1C#N | – | 16 | – | –
COc1ccc(C(=O)OCCNC(=O)c2c(Cl)nc3ccccn23)cc1 | – | 21 | – | –
CCOC(=O)CCc1c(C)c2ccc(O)cc2oc1=O | – | – | – | –
CN(C)CC(C(=O)c1ccccc1)c1ccccc1 (stereo not drawn) | 41.9 | · | – | ·
CCOc1ccc(OCC)c(NC(=O)CSc2nc3c(c(=O)n(C)c(=O)n3C)n2C(C)C)c1 | – | 26 | – | –
CC(C)c1ccc(Nc2cnn(C34CC5CC(CC(CC(=O)O)(C5)C3)C4)c(=O)c2Cl)cc1 | – | – | – | –
Cc1ccc2oc(=O)c3cc(C(=O)Nc4cc(-c5cccc(F)c5)no4)sc3c2c1 | – | · | – | ·
CCN1CCN(C(c2ccc(OC)cc2)C(O)C(=O)c2c[nH]c3ccccc23)CC1 (stereo not drawn) | – | – | – | –
COc1ccccc1NC(=O)COc1ccccc1 | – | – | – | –
Cc1cccc(C)c1OC(=O)CSc1nnc(-c2ccccc2O)o1 | – | – | – | –
COc1ccc(C2NCCc3c2[nH]c2ccccc32)cc1CSc1nc2ccccc2s1 (stereo not drawn) | – | · | – | ·
Cn1c(=O)cc(N)n(Cc2ccccc2)c1=O | – | · | – | ·
CNc1nc(Nc2ccc(Br)cc2)nc(N)c1[N+](=O)[O-] | – | · | 5.3 | ·
SMILES | GALR2 blocker | S1P2 agonist | GALR2 ag | S1P2 blocker
CC(=O)c1cccc(NC(=O)COC(=O)COc2c(Cl)cc(Cl)c3ccc(C)nc23)c1 | – | · | – | ·
CC1=CC2=NC(=O)/C(=C\c3cc(C)n(-c4ccccc4F)c3C)C(=N)N2O1 | – | · | 5.4 | ·
CC(=O)Nc1ccc(NC(=O)c2cc(C)nn2-c2ccccc2)cc1 | – | – | – | –
CCCc1nn(-c2cc(Cl)ccc2OC)c2c1C(=O)CCC2 | – | 59 | – | –
COc1ccc(/C=C/C(=O)OCC(=O)c2c(C)[nH]c3ccccc23)cc1OC | – | · | – | ·
CCOC(=O)c1sc2nccc(N(C)C)c2c1N=CNOCc1c(F)cccc1Cl | – | 33 | – | –
Cc1ccc(-n2c(=O)c(C#N)cc3c(=O)n4ccccc4nc32)cc1 | – | · | 8.7 | ·
CCCOc1ccc(C2C(C(=O)OC)=CN(CCOC)C=C2C(=O)OC)cc1 | – | 17 | 6.9 | –
CS(=O)(=O)c1ccc2nc(NC(=O)Nc3cccc(Cl)c3)sc2c1 | – | – | – | 46.8
CC(C)OCC1CC(CC(=O)NC(=S)Nc2cccc([N+](=O)[O-])c2)C(=O)O1 (stereo not drawn) | – | 47 | – | –
O=C(Nc1ccc(-c2nc3ccccc3o2)c(O)c1)c1cc(-n2cnnc2)ccc1Cl | – | – | – | –
CCOC(=O)C1=C(O)/C(=C/c2ccc(C)o2)SC1=NC(=O)c1ccccc1C | – | – | – | –
CCOc1ccc(C(=O)c2cc([N+](=O)[O-])ccc2Cl)cc1 | – | – | – | –
Cc1ccc(S(=O)(=O)c2c(C(=O)c3ccccc3)cnc3cc4c(cc23)OCCO4)cc1 | – | · | – | ·
COc1ccccc1N1CCN(c2ccc([N+](=O)[O-])cc2Cl)CC1 | – | · | – | ·
CCc1ccc2[nH]c(=O)c(CN(Cc3ccc4c(c3)OCO4)Cc3nnnn3C3CCCC3)cc2c1 | – | 24 | – | –
Cc1ccc(C(=O)NNC(=O)CSc2nnc3c(n2)[nH]c2ccc(C)cc23)cc1 | – | – | – | –
CCn1c(N)c(C(=O)NCC2CCCO2)sc1=S (stereo not drawn) | – | – | – | –
COc1cc2c(cc1OC)C1=C(C#N)CN(C3CCCCC3)CN1CC2 | – | 20 | – | –
N#CCN1CCN(CC(=O)Nc2cccc3ccccc23)CC1 | – | 760 | – | –
Cn1c2ccc(Cl)cc2c2nc3ccccc3nc21 | – | 23.9 | – | –
CN(C)C(=S)Nc1ccc2ccccc2c1 | – | · | – | ·
N#C/C(=C/c1ccc(N2CCCCCC2)o1)c1ccc(Cl)cc1 | – | – | – | 49
Fc1ccc2[nH]c3c(N4CCN(c5ccccc5)CC4)ncnc3c2c1 | – | · | – | ·
COc1ccc(N=c2oc3cc(O)ccc3cc2C(=O)NCC2CCCO2)cc1 (stereo not drawn) | – | 18 | 16 | –
SMILES | GALR2 blocker | S1P2 agonist | GALR2 ag | S1P2 blocker
O=C(CSc1ccc(C(F)(F)F)cc1[N+](=O)[O-])Nc1ccc2ccccc2c1 | – | · | – | ·
COc1ccc(C2C3=C(CCCC3=O)Nc3nc(-c4cc(OC)c(OC)c(OC)c4)nn32)cc1OC (stereo not drawn) | – | – | – | –
O=C(Cc1ccc(Br)cc1)OCC(=O)N1CCc2ccccc2C1 | – | · | – | ·
CN(C)CCNC(=O)/C(=C/c1ccc(-c2cccc(Cl)c2)o1)NC(=O)c1ccccc1 | – | · | – | ·
Cc1noc2ncnc(Sc3ccc(Cl)cc3)c12 | – | – | – | –
CC1(C)OC2OC(C(=O)N/N=C/c3cc(Br)ccc3O)C3OC(C)(C)OC3C2O1 (stereo not drawn) | – | · | – | ·
Cc1noc2ncnc(Sc3c(Cl)cccc3Cl)c12 | – | – | – | 48
COc1ccc(CCNS(=O)(=O)c2ccc3c(c2)CCN3C(=O)C2CC2)cc1OC | – | – | – | –
CSc1cc(-c2ccc(Cl)cc2)n(Cc2ccccc2)c(=O)c1C#N | – | – | 438 | –
CCN1/C(=C/c2ccc3ccccc3[n+]2CC)C=Cc2ccccc21 | – | – | – | 81.0
CC(C)(C)OC(=O)N[C@@H](Cc1ccccc1)c1nnc(S(=O)(=O)Cc2ccccc2)o1 | 35 | – | – | –
Cc1csc(NC(=O)C(F)(F)F)n1 | – | · | – | ·
COc1ccc(C2NC(=S)N3C(c4ccc(OC)cc4)NC(=S)N23)cc1 (stereo not drawn) | – | – | – | –
CCc1nnc(NC(=O)CCC(=O)N2CCN(C3c4ccccc4-c4ccccc43)CC2)s1 | – | · | – | ·
CCc1sc(C(=O)Nc2cccc(C(C)=O)c2)cc1C | – | · | – | ·
O=[N+]([O-])c1cccc(-c2nc(-c3ccncc3)no2)c1 | – | 36 | – | –
COc1cc(NC(=O)Cc2nn(C)c(=O)c3ccccc23)cc(OC)c1 | – | – | – | –

Source: PubChem BioAssay (The Scripps Research Institute Molecular Screening Center)
